# Bioassay records: PubChem BioAssay, Broad Institute
# Sampled rows, rich in hits. Any-hit rate of the full collection: about 0.65%.
# Yp Topo-I inh – Yersinia pestis topoisomerase I inhibitors, primary screen, biochemical, cleavage product accumulation, plate reader, single point. DNA topoisomerase I (Yersinia pestis CO92). Y. pestis Topo-I cleavage product accumulation. activity, % at 10 µM. actives 0.064% (n = 360,000); in the data active means activity above about 50%, passing the limit was not always enough
# PrP 5UTR inh – inhibition of PrP 5' UTR reporter expression | cell-based PrP 5' UTR mRNA reporter, plate reader | inhibition, % (concentration not given with the values) | actives 0.35% (n = 340,000) | AID 488862, 2010; in the data active means inhibition above about 52%
# Mtb UGM inh – M. tuberculosis UGM enzyme inhibitors, primary screen, biochemical, fluorescence polarization, single point | UDP-galactopyranose mutase (Mycobacterium tuberculosis (strain ATCC 25618 / H37Rv)), … | purified UGM, fluorescence polarization probe displacement | inhibition, % at 10 µM | actives 0.06% (n = 320,000); in the data active means inhibition above about 10%, passing the limit was not always enough
# TcdB GH inh – TcdB glycohydrolase inhibitors, primary screen, biochemical, single point, plate reader. Toxin B (Clostridioides difficile), P18177. TcdB glycohydrolase enzymatic assay. inhibition, % at 9.99 µM. actives 0.24% (n = 350,000). AID 652162, 2013; in the data active means inhibition above about 10%
# BH1578 lux ind – inducers of Vibrio cholerae quorum light production without autoinducers, primary screen, BH1578 luxS cqsA deficient, single point; V. cholerae BH1578 lux reporter, luminescence, 6 h; activation, % at 18.7 µM; actives 0.16% (n = 350,000); in the data active means activation mostly above about 9.7%, no sharp cut-off
# Hits are given with their value; - = inactive; . = not tested or not shown; + = active, no number.
SMILES,Yp Topo-I inh,PrP 5UTR inh,Mtb UGM inh,TcdB GH inh,BH1578 lux ind
COc1ccc(NC(=O)CN(C)C(=O)/C=C/c2ccc(S(=O)(=O)N3CCCCCC3)cc2)cc1,77,-,-,-,-
COc1ccccc1NS(=O)(=O)c1cc(N)ccc1N1CCCC1,-,-,23,-,-
CO[C@@H]1CN(C)C(=O)c2cc(NC(=O)NC(C)C)ccc2OC[C@H](C)N(S(C)(=O)=O)C[C@H]1C,.,.,.,-,.
C[C@H](CO)N1C[C@H](C)[C@H](CN(C)Cc2ccccn2)Oc2cc(C3=CCCC3)ccc2S1(=O)=O,.,.,.,-,.
C/C=C/c1ccc([C@H]2[C@@H](CO)N3C(=O)CN(S(=O)(=O)c4cccc(F)c4)C[C@@H]23)cc1,.,.,.,-,.
O=c1[nH]nc(Cc2ccc(-c3ccc(Cl)cc3)o2)c2ccccc12,68,-,-,.,-
O=C(Nc1ccc(N2CCOCC2)c(Cl)c1)c1ccc(F)cc1,-,-,-,17,-
CCc1ccc(NC(=O)c2cc(C)on2)cc1,-,-,-,11,-
Cc1ccccc1C1C(C#N)=C2N=C(N)c3ccccc3N2C2=C1C(=O)CCC2 (stereo not given),-,-,-,-,-
Cc1nc2ccccc2nc1OCC(=O)Nc1ccc(F)cc1,-,-,-,12,-
O=C(COc1c(Cl)cccc1Cl)Nc1ccccc1N1CCCC1,54,-,-,-,-
Cc1ccc(CNc2nnnn2C)cc1,-,-,-,-,-
COc1ccc(N=Cc2c(O)n(-c3cccc(C)n3)c(=O)c3ccccc23)c(OC)c1,-,-,20,-,-
COc1cc(-c2noc(C)c2C#Cc2ccc(N)cc2)cc(OC)c1OC,-,65,-,-,-
C=CCn1c(SCC(=O)c2ccc(OC)cc2)nnc1-c1cc2cccc(OC)c2o1,67,-,-,.,-
C[C@@H]1CCCCO[C@@H](CN(C)S(=O)(=O)c2ccccc2)[C@@H](C)CN([C@@H](C)CO)C(=O)c2cc(NC(=O)NC3CCCCC3)ccc2O1,.,.,.,-,.
S=c1nc(-c2cc(Cl)cc(Cl)c2)[nH][nH]1,-,-,-,-,-
C[C@H](CO)N1C[C@H](C)[C@H](CN(C)Cc2ccc3c(c2)OCO3)Oc2c(NC(=O)c3nc4ccccc4s3)cccc2C1=O,.,.,.,-,.
Cc1cccc(OCCC(=O)NCC(=O)Nc2cccc(C)c2C)c1,-,-,-,19,-
Cc1cccc(-c2nnc3n2N=C(c2ccccc2)CS3)c1,-,-,-,.,-
Cc1ccc(S(=O)(=O)Nc2ccc3c(c2)C(=O)N([C@@H](C)CO)C[C@@H](C)[C@@H](CN(C)Cc2ccc4c(c2)OCO4)O3)cc1,.,.,.,-,.
Nc1c(Cl)ncnc1NCCc1ccc(O)cc1,-,-,-,11,-
COc1cccc(C(=O)OCC(=O)Nc2cc(C)on2)c1OC,-,-,-,10,-
COc1ccccc1-c1ccc([C@H]2[C@@H](CO)N(C(=O)NC3CCCCC3)[C@H]2C#N)cc1,.,.,.,-,.
COCCCNc1c2c3c(cccc3[nH]c1=O)C(=O)c1ccccc1-2,-,-,102,-,-
SMILES,Yp Topo-I inh,PrP 5UTR inh,Mtb UGM inh,TcdB GH inh,BH1578 lux ind
COCC#Cc1ccc2c(c1)O[C@H](CN(C)C(=O)CC1CC1)[C@H](C)CN([C@@H](C)CO)S2(=O)=O,.,.,.,-,.
Clc1ccc(OCc2nn3c(C4CCCCC4)nnc3s2)cc1,54,-,-,.,-
Oc1ccc(Cc2ccc(Cl)cc2)c(O)c1,-,-,-,10,-
O=C(Nc1ccc(Cl)cc1)N[C@H]1CC[C@H](CCNS(=O)(=O)c2ccccc2F)O[C@@H]1CO,.,.,.,-,.
CC(=O)c1ccc(Nc2ccc(-c3ccccc3F)nn2)cc1,-,-,-,10,-
CCOc1ccccc1-n1c(C)nc2cc(C(=O)O)ccc21,-,-,-,20,-
COc1ccc(NC(=O)N(C)C[C@H]2Oc3ncc(-c4ccc(C#N)cc4)cc3C(=O)N([C@@H](C)CO)C[C@H]2C)cc1,.,.,.,-,.
CCn1c(SCC(=O)c2cc(C)ccc2C)nc2cc(S(=O)(=O)N3CCOCC3)ccc21,-,-,-,-,-
COc1ccccc1C(=O)Nc1ccc2c(c1)C(=O)N(C)C[C@H](OC)[C@H](C)CN(C)[C@H](C)CO2,.,.,.,-,.
Cc1noc(C)c1NC(=O)Nc1ccc2c(c1)C(=O)N([C@H](C)CO)C[C@H](C)[C@@H](CN(C)CC1CC1)OCCCC[C@@H](C)O2,.,.,.,-,.
O=C(CN1C(=O)NC2(CCCc3ccccc32)C1=O)NCc1cccs1 (stereo not given),-,-,-,15,-
O=CN(c1ccccc1)c1ccc2ccccc2c1,-,-,-,13,-
COc1cc(C(=O)Nc2ccc(NC(=O)c3ccccc3)nc2)cc(OC)c1OC,-,-,-,-,-
CC(C)COC(=O)CNc1n[nH]c(=S)[nH]c1=O,-,-,-,-,+
CC12CCC3C(=CCc4cc(O)ccc43)C1CC(=NO)C2O (stereo not given),-,-,.,13,.
Cc1ccc(S(=O)(=O)Nc2ccc3c(c2)CC(=O)N([C@H](C)CO)C[C@H](C)[C@@H](CN(C)C(=O)Nc2ccc4c(c2)OCO4)O3)cc1,.,.,.,-,.
Cc1ccc(NC(=O)CSc2ccccn2)cc1S(=O)(=O)N1CCOCC1,-,-,-,-,-
O=C(c1cc2ccccc2o1)N1CCN(S(=O)(=O)/C=C/c2ccccc2)CC1,-,-,-,-,-
Cc1ccccc1N/N=C/c1ccc(C#N)cc1,-,-,-,-,60
CC1C(=O)NN=C1c1ccc([N+](=O)[O-])cc1 (stereo not given),-,-,.,10,-
CC(C)(C)OCC(O)CN1CCN(C(=O)c2ccccc2)CC1 (stereo not given),-,-,-,12,-
O=C(C[C@@H]1CC[C@@H](NC(=O)c2ccncc2)[C@H](CO)O1)NCC1CCCCC1,.,.,.,-,.
CC(=O)[C@]1(O)Cc2c(O)c3c(c(O)c2[C@@H](O[C@H]2C[C@H](N)[C@H](O)[C@H](C)O2)C1)C(=O)c1ccccc1C3=O,.,.,70,.,.
Cc1ccc2nc(-c3cc(-c4ccccc4)no3)cn2c1,-,-,-,-,-
C/C(=N\NC(N)=S)c1ccc2c(c1)OCCO2,-,-,-,12,-
O=S(=O)(Cc1cccc(F)c1)c1c[nH]c2ccccc12,-,-,-,15,-
O=C(COc1cccc(C(F)(F)F)c1)N1CCN(c2ccc(O)cc2)CC1,-,-,-,16,-
COc1cc(-c2nc(=S)[nH][nH]2)cc(OC)c1OC,-,-,-,30,-
CN(c1ccccc1)S(=O)(=O)c1ccc2ccccc2c1,-,-,-,-,-
O=C(C[C@H]1C[C@@H]2c3cc(NC(=O)Nc4ccc(C(F)(F)F)cc4)ccc3O[C@@H]2[C@H](CO)O1)NCCc1ccccc1,.,.,.,-,.
